Most compounds without a hit are left out; they make up all but 12% or so of the library.
WT yeast gro inh = growth inhibition of WT strain, primary screen, mitochondrial fusion inhibitor project, WT and mutant strains, chemical genetic | mitochondrial fusion phenotypic screen | inhibition, % at 10 µM | AID 1362, 2008 | hit rate 2.1% among 190,000; in the data active = inhibition above about 58%; tested in S. cerevisiae
Arbovirus inh = antivirals against arbovirus infection, primary screen, cell-based, full library, 10K replicate subset. inhibition, % at 10 µM. arbovirus infection cell-based antiviral screen. hit rate 0.37% among 200,000; in the data active = inhibition above about 30%
L major viab = Leishmania major promastigote growth inhibition, primary screen; Leishmania major promastigotes, resazurin fluorescence viability; inhibition, % at 10 µM; hit rate 9% among 200,000; in the data active = inhibition above about 50%;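 also: promastigotes grown with compound for 44 hours at 28 °C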
CHOP inhibitor = inhibitors of CHOP promoter induction, primary screen, cell-based, unfolded protein response, luciferase reporter; CHO-K1 CHOP-promoter luciferase, tunicamycin-induced, 15-18 h; inhibition, % at 10 µM; hit rate 3.8% among 220,000;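 active = compounds that reduced the stress-induced luciferase reporter signal by more than about 70% of percent inhibition, limit read from the data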;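 also: 0% = tunicamycin plus vehicle and 100% = wells without tunicamycin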
Starred values were filed as active, the others as inactive; . = no result given.

SMILES	WT yeast gro inh	Arbovirus inh	L major viab	CHOP inhibitor
COc1ccc(CC(=O)Nc2cccc(-c3ccc4nncn4n3)c2)cc1OC	-6	-2	1	5
CCOC(=O)C1(Cc2ccccc2)CCN(Cc2cccc(OC)c2O)CC1	2	14	68*	3
CSCCC(NS(=O)(=O)c1ccccc1F)C(=O)NC(C)c1ccccc1 (configuration not stated)	-7	-7	1	-13
Cc1nc2c(C(=O)NCCc3ccccc3Cl)c[nH]n2c(=O)c1Cl	-3	60*	-5	-16
Cc1ccc(-n2nnnc2Sc2ccc(S(=O)(=O)NCCN(C)C)cc2[N+](=O)[O-])cc1	8	-39	100*	9
O=S(=O)(Cc1ccccc1)NCC1CCCN(Cc2ccc3nonc3c2)C1 (configuration not stated)	0	-6	93*	6
Cc1cccc(C)c1NC(=O)CSc1nnc(C)c(=O)[nH]1	-12	15	66*	9
Cc1cc(OCCNCCO)cc(C)c1Cl	-3	-16	66*	28
CC(=O)c1ccc(NC(=S)Nc2ccc(Br)c(Cl)c2)cc1	77*	-35	-1	34
CCCCCCCCn1c(=O)c(C(=O)OC)c(N)c2ccccc21	.	.	.	66
CSc1ccc(CN2C(=O)NC3(CCCCCCC3)C2=O)cc1	19	15	20	-3
Cc1ccc(NC(=O)COC(=O)CCC(=O)c2cccs2)c(C)c1	6	1	-2	15
CCc1cccc2c1NC1(CCCC1)CC2C (configuration not stated)	.	.	.	91*
COc1ccc2c(c1)-c1nc(NC(=O)c3cccs3)sc1CC2	72*	-29	27	45
CCN1CCN(C(=S)Nc2ccc3nc(N4CCN(CC)CC4)cc(C)c3c2)CC1	-3	0	30	-1
CC(C)CCNC(=O)C1CCCN1C(=O)NC1CCCCC1 (configuration not stated)	-7	4	-4	-4
COC(=O)c1ccc(CSc2nnc(-c3ccncc3)n2Cc2ccccc2)o1	7	6	76*	3
CC(C)COc1ccc(-c2nnc(-c3ccco3)o2)cc1	27	-4	-5	78*
Cc1ccc(S(=O)(=O)Nc2cc(C(C)C)c(O)cc2C)cc1	-14	-7	76*	47
Cc1cc(C(=O)CCl)c(C)n1-c1ccon1	-13	7	97*	-151
NCCCCCc1nnc(SCC(N)=O)o1	-1	1	-3	7
CCCCN(CCCNC(=O)c1ccc2nc(N3CCOCC3)sc2c1)Cc1ccccc1	1	-12	36	6
CCCCOC(=O)n1c(=S)oc2cc(Cl)ccc21	32	10	-4	31
CC(C)(Oc1ccc(Cl)cc1)C(=O)NCc1ccc(S(N)(=O)=O)cc1	9	5	0	18
Cc1cccc(C(=O)NC(NC(=S)Nc2ccc(S(N)(=O)=O)cc2)C(Cl)(Cl)Cl)c1 (configuration not stated)	-18	8	54*	-3
SMILES	WT yeast gro inh	Arbovirus inh	L major viab	CHOP inhibitor
CC(C)c1ccc(CNc2ccc([N+](=O)[O-])cn2)cc1	26	-19	16	83*
Clc1cccc(OCCCN2CCCC2)c1Cl	6	-9	1	2
COc1ccc(CN(C)C(=O)c2cnc(OC)cc2C(F)(F)F)c(OC)c1	.	.	.	-1
C/C(=N\N=C(N)N)c1ccc(C)c(C)c1	.	.	.	9
CNC(=S)N/N=C(\C)c1ccc(C(C)(C)C)cc1	75*	6	5	27
O=C(CC1SC(=Nc2ccc(OC(F)F)cc2)N(CCN2CCOCC2)C1=O)Nc1ccccc1 (configuration not stated)	.	.	.	11
Cc1ccccc1OCC(=O)N1N=C(c2cccnc2)CC1(O)C(F)(F)F (configuration not stated)	-9	7	51*	13
CCC(=O)NC(c1ccc(N(C)C)cc1)c1c(O)ccc2ccccc12 (configuration not stated)	1	3	100*	15
CCOC(=O)NC(=O)c1cn(N(C)c2ncc(C(F)(F)F)cc2Cl)c(=O)[nH]c1=O	-18	10	9	15
CC(C)N1CCN(c2ccncc2S(=O)(=O)N2CCOCC2)CC1	7	2	11	-7
CCOc1ccccc1C(=O)Nc1nnc(C(C)C)s1	2	8	14	76*
CN(Cc1ccon1)Cc1cn(Cc2ccccc2)nc1-c1ccc2c(c1)OCO2	26	-4	8	12
O=C(CN(Cc1ccco1)C(=O)c1ccc(Cl)cc1)Nc1ccc(Cl)c(Cl)c1	-4	5	29	93*
C/C(=N\NC(=S)NC1CCCCC1)c1ccc(OC(F)F)cc1OC(F)F	66*	-1	-3	66
O=C(Nc1ccc2oc(-c3cccnc3)nc2c1)c1cccnc1	-8	5	6	6
O=C(O)c1cccc(N/N=C/c2ccc(-c3ccccc3)cc2)c1	-1	4	-11	32
Cc1sc2ncnc(NCC(c3ccco3)N3CCCC3)c2c1C (configuration not stated)	-10	-1	10	-4
O=C(Nc1ccccc1)c1ccc(N2CCN(c3ccccn3)CC2)c(S(=O)(=O)N2CCOCC2)c1	-9	12	35	-25
O=C(Oc1ccc2ccc(=O)oc2c1)N1CCOCC1	8	-3	-1	-1
CN(C)c1cccc(C(=O)OC(C(=O)Nc2ccc([N+](=O)[O-])cc2Br)c2ccccc2)c1 (configuration not stated)	0	9	10	-10
Cc1[nH][nH]c(=O)c1C(c1ccc(-c2ccc(Cl)c(Cl)c2)o1)c1c(C)[nH][nH]c1=O	-15	4	100*	-26
O=C(CCN1C(=O)c2ccc([N+](=O)[O-])cc2C1=O)Nc1ccccc1C(=O)O	.	.	.	12
CCn1cc(C(=O)O)c(=O)c2cnc(N3CCN(C(=O)Nc4ccccc4)CC3)nc21	.	.	9	.
CCCCCCCCC(=O)N/N=C/c1ccccn1	-8	-26	6	39
OC(CON=C1c2ccccc2-c2ccccc21)CN1CCNCC1 (configuration not stated)	-2	-24	92*	1
SMILES	WT yeast gro inh	Arbovirus inh	L major viab	CHOP inhibitor
OCCC1CN(Cc2ccccc2OC2CCCC2)CCN1Cc1ccsc1 (configuration not stated)	13	-2	61*	22
Cc1cc(C)c[n+](-c2[nH]c(=O)sc2/C=N/N=C(\N)[S-])c1	2	4	-11	15
COc1cc(NC(=O)C2CC2)c(OC)cc1NC(=O)CCC(=O)NC1CCN(Cc2ccccc2)CC1	-2	1	-6	15
COc1ccc(CN2CCN(CCc3ccccc3)C(CCO)C2)c(O)c1 (configuration not stated)	-7	1	87*	6
CCOC(=O)CSc1cccc2cccnc12	15	-3	91*	2
C=CC[n+]1c(-c2ccc(C)cc2)csc1Nc1c(C)n(C)n(-c2ccccc2)c1=O	17	3	4	28
COCCN(Cc1cc2cc(C)c(C)cc2nc1Cl)C(=O)N1CCOCC1	-8	12	3	-18
O=C(NCCc1ccccn1)c1cc(-c2ccc(Cl)c(Cl)c2Cl)nc2ccccc12	30	-9	38	34
O=C(CSc1nc2[nH]ncc2c(=O)[nH]1)NCc1ccc(F)cc1	-7	3	-7	22

Screens (PubChem BioAssay)
